Experimental findings from PubChem BioAssay AID1454 (National Center for Advancing Translational Sciences (NCATS), 2008) are described below.

Among all 130,000 compounds or so, about 550 (0.42%) were called active. Inconclusive results (about 4%) are left out. This is one part of a sample in which actives are shown more often than they occur. Unmarked numbers belong to inactive results. Calls come from the whole dose curve; as a rule, active = well fitted inhibition curve with a large enough effect; inconclusive = small, poorly fitted or top-dose-only effect, or effect the other way; inactive = flat fitted curve, though single readings scatter.
Potency is the fitted concentration of half-maximal effect.

The nature of the test: qHTS Assay for Inhibitors of the ERK Signaling Pathway using a Homogeneous Screening Assay; Stimulation with EGF.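 For activity change, negative = inhibition: plate controls were stimulated vehicle wells for no effect and unstimulated vehicle basal for full effect.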 Note: nearly all actives have a fitted effect of over 55% in size. The following applies: HEK293-V1b, EGF-stimulated phospho-ERK AlphaScreen; series mostly up to 11.5 µM; activity change, negative = inhibition: at the top concentration. The text has this: NIH Chemical Genomics Center [NCGC]
NIH Molecular Libraries Screening Centers Network [MLSCN]
Assay Submitter (PI): Dr. Wei Zheng, NCGC/NIH
The Ras/extracellular-signal-regulated kinase (ERK) mitogen activated protein (MAP) kinase signaling pathway (ERK1/2 cascade) plays a key role in transmitting signals from the cell surface to the nucleus (Nishida and Gotoh 1993; Chang and Karin, 2001). The cascade is initiated by the small G-protein Ras, which recruits Raf from the cytosol, where activation occurs. Alternatively, this pathway can be activated by elevating intracellular cAMP, or by activation of a receptor tyrosine kinase as epidermal growth factor receptor.
Activation of the ERK pathway is essential in increased cell division and cell survival. Sustained and constitutive activation of the ERK pathway, however, has been linked to uncontrolled cell proliferation, increased cell survival, and tumor progression. Thus, the ERK has been as an attractive target for cancer chemotherapy in the past few years (Sebolt-Leopold and Herrera, 2004). Given its physiological and pathological importance, assessment of ERK phosphorylation has been broadly performed in both basic research and drug discovery. Most assays for the measurement of ERK phosphorylation use the antibody-based detection methods, such as western blot and ELISA. These assays require multiple reagent additions with cell wash steps and are not suitable for high throughout screening.
The current cell-based ERK phosphorylation assay was performed using AlphaScreen platform. AlphaScreen is a two bead-based proximity-dependent chemical energy transfer luminescent assay platform. The assay reagents (ERK SureFire(TM) kit) were supplied from TGR BioSciences (Australia). In the presence of specific antibodies, phosphorylated ERK will bring "donor" and "acceptor" beads to a proximity range (<200 nm), and subsequently lead a chemical luminescent reaction upon exciting donor beads with 680 nm laser. To exclude the assay-related false positives, we used a biotinylated rabbit IgG to perform counter-screen. The biotinylated antibody mimics the phosphorylated ERK1/2 for bringing streptavidin coated beads and protein-A coated beads to a proximity range for the AlphaScreen detection.
NCGC Assay Protocol Summary:
HEK293 cells stably expressing type-1 vasopressin receptor (V1b) were maintained in DMEM medium (Invitrogen, Carlsbad, CA) at 37C under a humidified atmosphere containing 5% CO2 and 95% air. The medium contained 10% FBS, 2 mM L-glutamine, non-essential amino acid, pyruvate and 50 U/ml penicillin and 50 ug/ml streptomycin (Invitrogen). The aliquots of frozen cells were stored at -135C and used for the compound screening. All compounds were screened as titrations from 0.6 nM to 46 uM final concentration. Epidermal growth factor (EGF) was used to stimulate the ERK phosphorylation pathway. The ERK phosphorylation in cells was determined using an AlphaScreen assay kit provided by […]. Data were normalized to the controls for basal activity (DMSO only) and 100% activation (25 nM EGF). AC50 values were determined from concentration-response data modeled with the standard Hill equation.
(1) Seed 4 ul/well of resuspended frozen HEK293 cells containing 2000 cells in white 1536-well plates for overnight with 1% FBS at 37C under a humidified atmosphere containing 5% CO2 and 95% air.
(2) Add 23 nL compounds in DMSO solution. The final titration was 0.6 nM to 46 uM.
(3) Incubate at 37C for 30 min.
(4) Dispense 0.5uL EGF (25 nM in final)
(5) Incubate at 37C for 5 min.
(6) Dispense 0.5uL of 1:2 diluted 5x lysis buffer.
(7) Incubate at 37C for 10 min.
(8) Dispense 1.5uL of mixture of activation buffer and reaction buffer with AlphaScreen beads (streptavidin donor beads and protein-A acceptor beads, 10 ng/well for each).
(9) Incubate at room temperature for 5 hr.
(10) Detect the assay plate in an EnVision plate reader (PerkinElmer) using the AlphaScreen detection mode.
[…]
`N#C/C(=C/c1ccc(-c2ccccc2[N+](=O)[O-])o1)C(=O)NCCN1CCCCC1`: the “activity change, negative = inhibition” value was -4.68% [at 57.5 µM]. In the case of `NCCCCCC(=O)N/N=C/c1ccc2nccnc2c1`, the “activity change, negative = inhibition” value was -2.5% [at 57.5 µM].

Regarding `OCCCNc1nccc(-c2cc(Nc3cccc(Cl)c3)ncn2)n1`, the Potency is 22.4 µM (active). In the case of `Cc1ccc(S(=O)(=O)N(C)C)cc1NC(=O)c1n[nH]c(=O)c2ccccc12`, the “activity change, negative = inhibition” value is -4.99% [at 57.5 µM].

For the molecule `COCCCNC(NC(=O)c1ccc(OC)cc1)C(Cl)(Cl)Cl` (stereo not given), the “activity change, negative = inhibition” value was 7.85%.

Take `CCOc1ccc(-c2nc(N)ncc2-c2ccccc2OC)c(O)c1`: the “activity change, negative = inhibition” value was -12.6% [at 57.5 µM]. On the same count and under the same terms, to `COc1ccc(C(=O)N/N=C2\CCS(=O)(=O)c3ccc(F)cc32)cc1OC` belongs -0.3% [at 57.5 µM]. As to `CCN(CC)S(=O)(=O)c1ccc(OC(C)C)c(N)c1`, the “activity change, negative = inhibition” value is 2.99%. In the case of `CC(=O)Nc1ccc(-c2csc(NC=C3C(=O)OC(C)(C)OC3=O)n2)cc1`, the “activity change, negative = inhibition” value was -2.25%. On to `CCCn1c(NC(=O)C23CC4CC(CC(O)(C4)C2)C3)nc2ccccc21`, for which the “activity change, negative = inhibition” value is 0.399%. The same measure, in the same setting: to `COc1ccc(OC)c(NC(=O)N[C@H](Cc2ccccc2)C(=O)NN)c1` belongs 2.4% [at 57.5 µM]; to `COC(=O)c1ccc(NC(=S)NN2CCOCC2)cc1`, -0.482%; to `O=C(CN1CCN(Cc2ccc(F)cc2Cl)C1=O)NCc1cccs1`, -0.134%. On the same count and under the same terms, the value for `Cc1cc(C)c2c(NC(=O)C3CC3)nn(C)c2n1` was 0.186%; that for `CN(C)c1ccc(/C=N/NC(=O)C(O)c2ccc(Br)cc2)cc1` (stereo not given) was 13.4%.

For the molecule `N#C/C(=C/c1ccc(N2CCOCC2)o1)C(=O)N1CCOCC1`, the “activity change, negative = inhibition” value was 11.4%. For the molecule `Cc1cc(Oc2ccc(Cl)cc2)nc(SCC(=O)c2ccccc2)n1`, the “activity change, negative = inhibition” value was 5.47%.

As to `COc1ccc(NC(=S)NCC2CCN(c3ccc(OC)cc3)C2)cc1` (stereo not given), the Potency is 25.1 µM (active). For the molecule `Oc1ccc(-c2nnc(Nc3ccccc3)c3ccccc23)cc1`, the “activity change, negative = inhibition” value is -5.01% [at 57.5 µM].

`O=C(Nc1cc(Cl)cc(Cl)c1)C(NCCCO)c1ccccc1` (stereo not given): the “activity change, negative = inhibition” value is 7.53%. On to `O=[N+]([O-])c1ccc2c(c1)C(N1CCOCC1)/C(=C/C1(O)CCCCC1)O2` (stereo not given), for which the “activity change, negative = inhibition” value is -3.12%.

As for `CC(C)n1cnc2c(Nc3cccc(Cl)c3)nc(N(CCO)CCCO)nc21`, the “activity change, negative = inhibition” value was -9.71% [at 57.5 µM]. For the molecule `O=C(NCc1ccccc1Cl)C1CCN(S(=O)(=O)N2CCOCC2)CC1`, the “activity change, negative = inhibition” value was -3.09%.

Turning to `CC(C)=NN1C(=O)c2ccccc2NC1(C)C`, the “activity change, negative = inhibition” value was -17.9% [at 57.5 µM]. With `OCC1(Cc2ccccc2C(F)(F)F)CCN(Cc2ccncc2)CC1`, the “activity change, negative = inhibition” value was -17.7% [at 57.5 µM]. `CCOCCCNC(=O)C(NC(=O)Cc1c[nH]c2ccccc12)c1ccc(OC)cc1` (stereo not given): the “activity change, negative = inhibition” value is -5%.

Turning to `CN(C)c1cc2c(Nc3ccc4c(cnn4Cc4ccccc4)c3)ncnc2cn1`, the Potency was 2.82 µM (active).

For `COC(=O)c1cc(S(=O)(=O)N2CCC(C(N)=O)CC2)oc1C`, the “activity change, negative = inhibition” value is -0.656% [at 57.5 µM]. The same measure, in the same setting: the value for `Cn1nc(C(F)(F)F)cc1-c1ccc(/C=C(\C#N)C(=O)c2cccc(C(F)(F)F)c2)s1` was -4.59% [at 57.5 µM]; that for `COc1ccc(/C=C/c2nnc(NC(=O)C(C)C)s2)cc1` was 1.71% [at 57.5 µM]. Still for that read-out and setting: to `Cc1ccc(S(=O)(=O)N2CCN(C(=O)c3cccs3)CC2)cc1` belongs -8.75%.

With `Cc1ccnc(NC(=O)c2ccc(Cl)c([N+](=O)[O-])c2)c1`, the “activity change, negative = inhibition” value was -6.64%.

As to `CSc1ccc(CN(C)CC(=O)NCc2ccc(F)cc2)cc1`, the “activity change, negative = inhibition” value is -3.97%. Still for that read-out and setting: the value for `CCN1CCN(C(=O)c2ccc(CN(c3ccc(C)c(C)c3)S(C)(=O)=O)cc2)CC1` was -11.4%. In the case of `COc1ccc(Cc2nnc(NC(=O)c3cc(OC)c(OC)c(OC)c3)s2)cc1OC`, the “activity change, negative = inhibition” value was 1.01%. As to `CCCc1nc2c(c(=O)c3ccccc3n2C)c(=O)n1-c1cc(C)cc(C)c1`, the “activity change, negative = inhibition” value was 2.8% [at 57.5 µM]. On the same count and under the same terms, to `O=C(NNC(=S)NC(=O)c1cn(-c2ccccc2)nc1-c1ccccc1)c1ccncc1` belongs -5.14% [at 57.5 µM]. For the molecule `Cn1c(SCC(=O)N2CCOCC2)nnc1-c1ccc2ncccc2c1`, the “activity change, negative = inhibition” value is 1.18% [at 57.5 µM].

Take `Cc1nn(-c2ccccc2)c(Cl)c1/C=C/C(=O)c1ccc(O)cc1`: the Potency is 15.8 µM (active). As to `CCOC(=O)C1=C(c2ccc(OC)cc2)C(=O)c2ccccc2C1=O`, the Potency is 31.6 µM (active). For `CC1(C)OC(=O)C(=CSc2ccc(C(C)(C)C)cc2)C(=O)O1`, the “activity change, negative = inhibition” value was -2.11%. Take `CCCC(=O)Nc1nnc(-c2ccccc2)o1`: the “activity change, negative = inhibition” value was -5.39% [at 57.5 µM].

With `CC1=NN(c2ccccc2)C(=O)C1C(=O)c1ccc([N+](=O)[O-])cc1` (stereo not given), the “activity change, negative = inhibition” value is 3.98%. For the molecule `O=C(CSc1nncs1)NC1CCCc2ccccc21` (stereo not given), the “activity change, negative = inhibition” value was -7%. In the case of `C=CCOc1c(CNn2cn[nH]c2=S)cccc1OC`, the “activity change, negative = inhibition” value was 1.88%. With `O=C(NCCc1csc(-c2ccccc2)n1)c1ccccc1F`, the “activity change, negative = inhibition” value was 5.73% [at 57.5 µM]. As to `COc1cccc(N2CC(C(=O)Nc3c(C)cccc3C)CC2=O)c1` (stereo not given), the “activity change, negative = inhibition” value is -8.02%. As to `COc1ccc(CCc2nnc(CCC(=O)NCc3cnn(-c4ccccc4C)c3)o2)cc1`, the “activity change, negative = inhibition” value is 0.463%.

For the molecule `Cc1ccc(/C=N/NC(=S)Nc2cccc(S(=O)(=O)N(C)C)c2)o1`, the “activity change, negative = inhibition” value is 7.91% [at 57.5 µM]. Turning to `COc1ccc(N2CCN(C(=O)/C(C#N)=C/c3ccccc3)CC2)cc1`, the “activity change, negative = inhibition” value is 8.33%.

For `Fc1ccc(-c2csc(-c3ccc(C4SCCS4)cc3)n2)cc1F`, the “activity change, negative = inhibition” value was -5.85% [at 57.5 µM]. As for `O=C(NCc1ccco1)C(=O)c1cn(CC(=O)N2CCCCCC2)c2ccccc12`, the “activity change, negative = inhibition” value is -3.82%. Turning to `C=C(C)c1cccc(C(C)(C)NC(=O)NCCN(CC)CC)c1`, the “activity change, negative = inhibition” value is -3.89%.

For the molecule `COc1ccc(-n2cnnc2SCC(=O)Nc2cccc([N+](=O)[O-])c2)cc1`, the “activity change, negative = inhibition” value is 4.62%. `CCS(=O)(=O)c1ccc(O)c(NC(=O)COc2ccc(Cl)cc2)c1`: the “activity change, negative = inhibition” value is -0.946%.
